# Bioassay records deposited in PubChem BioAssay by National Center for Advancing Translational Sciences (NCATS).
# An excerpt weighted towards active compounds, which were near 2.8% of everything screened.
# POLB inh = DNA polymerase beta (human) inhibition. Pol beta primer extension/strand displacement, fluorescence kinetic. Potency, µM (series often up to 114 µM), for inactives: at the top dose activity change, negative = inhibition, usual class: inhibitors. actives 1.3% (n = 340,000). AID 485314; further: potency means the concentration at half of the fitted maximal effect; on the % scale 0 is the no-effect control and ±100 the full control effect
#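 Values derive from four-parameter Hill fits of normalized kinetic data: reads at 0 and 10 min following addition of 50 nM substrate to 10 nM Pol beta preincubated 15 min with compound.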
# WRN inhibitor = inhibitors of human WRN helicase | AID 651768 | actives 0.46% (n = 360,000) | Potency, µM (top dose mostly 114 µM), for the others: top-dose activity change, negative = inhibition, hits mostly inhibitors | Q14191 | WRN helicase unwinding, fluorescent forked duplex, kinetic; further: potency means the concentration at half of the fitted maximal effect; on the % scale 0 is the no-effect control and ±100 the full control effect; nearly all actives have a fitted effect of over 55% in size
#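 Kinetic red-fluorescence monitoring (525/598 nm) tracks WRN helicase activity after 100 nM fluorophore-quencher forked duplex and 2 mM ATP are added to 20 nM enzyme pretreated 15 min at room temperature with compound.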
# PI5P4Ka inh = PI5P4K alpha (human) kinase inhibition; max response, %; PI5P4Kalpha enzyme, ADP-Glo luminescence, 60 min; active compounds read low; actives 1.2% (n = 330,000); P48426; active means max response of -50% or lower; inconclusive means between -30% and -50%; inactive means -30% or higher; further: value at the top dose of about 77 µM; on the % scale 0 is the no-effect control and ±100 the full control effect
#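 PI5P4Kalpha ADP-Glo assay; 5 microM ATP final; 60 min RT reaction; HEPES pH 7.4/EGTA/CHAPS, 5% DMSO; controls lacking substrate or enzyme; luminescent end-point.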
# POLK inh = DNA polymerase kappa (human) inhibition; Potency, µM (titrated, usually from 107 µM), for the others: at the highest dose activity, negative = inhibition, most hits filed as inhibitors; Q9UBT6; actives 0.53% (n = 400,000); purified Pol kappa, fluorescent DNA synthesis assay, 10 min; further: potency means the concentration at half of the fitted maximal effect; on the % scale 0 is the no-effect control and ±100 the full control effect
#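 Inhibition of 10 nM Pol kappa is measured by a fluorescent read-out at 0 and 10 min following addition of 50 nM substrate (final), with a 15-min room-temperature compound preincubation.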
# Pol iota inh = blocks human DNA polymerase iota activity; Q9UNA4; actives 1% (n = 390,000); Pol iota fluorescent replication assay, 10 min; AID 588590; Potency, µM (series often up to 115 µM), for inactives: at the top dose activity, negative = inhibition, usual class: inhibitors; further: potency means the concentration at half of the fitted maximal effect
#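 Pol iota at 10 nM preincubated 15 min with compounds at room temperature; reaction started with fluorescent substrate, 50 nM final. Fluorescence read kinetically at 0 and 10 min; buffer-only wells as negative control.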
# Pol eta inh = DNA polymerase eta (human) inhibition | Q9Y253 | recombinant Pol eta, fluorescent DNA replication assay | Potency, µM (series often up to 114 µM), inactives show at the highest dose activity change, negative = inhibition, actives largely listed as inhibitors | actives 1.2% (n = 390,000) | AID 588591; further: potency means the concentration at half of the fitted maximal effect; on the % scale 0 is the no-effect control and ±100 the full control effect
#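 Fluorescent replication assay: 50 nM final substrate added after a 15 min room-temperature compound preincubation with 10 nM enzyme. Signal taken at 0 min and again at 10 min.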
# * hit, by the source's call; ? = inconclusive; nt = no result given; ! = a repeat was not active; [ ] = dose if it differs, or a comment. Unless noted, the call rests on the fitted dose curve; in most records, active means well fitted curve in the direction sought with a large enough effect; inconclusive means small, poorly fitted or top-dose-only effect, or another doubt; inactive means no such curve, though single readings can be large; an effect the other way counts as inactive or inconclusive.
SMILES,POLB inh,WRN inhibitor,PI5P4Ka inh,POLK inh,Pol iota inh,Pol eta inh
O=C(c1cccs1)c1no[n+]([O-])c1C(=O)c1cccs1,3.5%,28.2µM*,-6.3,-5.5%,25.1µM*,-12.6%
CCCCSCCCNC(=O)C1CCC(CNS(=O)(=O)c2c(C)cc(C)cc2C)CC1 (stereo unspecified),-8.3%,nt,nt,-4.9%[60.1 µM],4.7%,-12.1%
O=c1ccn(C2OC(COP(=O)(O)OP(=O)(O)OP(=O)(O)O)C(O)C2O)c(=O)[nH]1 (stereo unspecified),nt,nt,nt,-6.7%[60.1 µM],nt,nt
CCCc1cc2c(OC(=O)CC)c(-c3ccc(C(=O)OCC)o3)c(=O)oc2cc1OC,2.1%,?,-65.3*,-9.5%,38.0%,?
COc1ccc(S(=O)(=O)Nc2ccc(N3CCOCC3)nc2)cc1,26.3%,4.7%,0.8,-9.0%,172.5%,-15.2%
N#CC1=C(N)Oc2n[nH]c(-c3cccs3)c2C1c1ccoc1 (stereo unspecified),-17.0%,44.7µM*,-55.3*,-20.5%,?,?
O=C(O)COc1ccc2c(c1)O/C(=C\c1cccs1)C2=O,1.2%,-24.8%,-26.0,-3.9%,48.3%,?
Cc1cc(C)n2nc(S(=O)(=O)NC3CCCCC3)nc2n1,-9.8%,1.0%,0.6,1.5%,17.0%,-10.9%
CC(=O)NS(=O)(=O)c1ccc(NC(=O)c2cc3c(=O)n4ccccc4nc3s2)cc1,79.4µM*,-34.3%,-18.7,?,35.5µM*,39.8µM*
COc1ccc(NS(=O)(=O)c2cc(N)ccc2N2CCOCC2)cc1,2.7%,14.2%,-8.0,-1.2%,14.7%,8.6%
O=C(O)CCC(=O)N1CCc2cc(S(=O)(=O)N3CC=C(c4ccccc4)CC3)ccc21,22.4µM*,-0.7%,-8.8,?,?,?
O=C(CSc1nc2cc([N+](=O)[O-])ccc2n1-c1ccccc1)NCc1ccc2c(c1)OCO2,10µM*,-6.4%,-10.2,-17.7%,?,-14.2%
COC(=O)c1ccc(COc2ccc(/C=C(\C#N)c3nc4ccccc4[nH]3)cc2OC)o1,8.91µM*,?,-3.7,-18.3%,23.9%,?
CCCCCC(=O)Nc1cccc(C2=NOC3(C2)C[C@H](C(N)=O)N(C(=O)CC#N)C3)c1 (stereo partly specified),39.8µM*,nt,nt,nt,nt,nt
N#C/C(=C\c1ccc(O)c(O)c1)C(=O)NCCCc1ccccc1,?,?,?,?,?,15.8µM*!
O=C(OCc1nnc(-c2ccccc2)o1)c1cc2ccccc2cc1O,16.7%,-6.5%,-7.1,-12.1%,-1.9%,-15.8%
Cc1ccccc1NC(=O)CSc1nc(-c2cccs2)nc2cc(=O)[nH]n12,?,nt,nt,?,89.1µM*,-13.9%
COC(=O)c1ccc(-n2nnnc2SCc2nn[nH]n2)cc1,1.9%,-2.9%,-16.9,-1.4%,1.6%,8.7%
CCOC(=O)c1cc(-c2csc(-c3cccc(Cl)c3)n2)on1,11.3%,-21.7%,2.8,3.2%,124.8%,-2.7%
O=C(N/N=C/c1ccc([N+](=O)[O-])cc1)c1cccs1,31.6µM*,6.0%[11.6 µM],-4.0,?,70.8µM*,?
O=C1NN(c2ccccc2)C(=O)/C1=C\c1cccc(OC(=O)c2cccs2)c1,28.2µM*,?,?,-27.5%,?,28.2µM*
O=C(COC(=O)c1cc(-c2ccccc2Cl)nc2ccccc12)Nc1ncc(C(F)(F)F)cc1Cl,31.6µM*,-7.9%,-4.7,?,?,?
O=C(O)COc1ccccc1/C=N/NC(=O)CSc1nc2ccccc2n1Cc1ccccc1Cl,79.4µM*,-20.8%,-8.5,-4.9%,?,-12.1%
CCOC(=O)COc1c(Br)cc(C2NC(=O)NC(C)=C2C(C)=O)cc1OC (stereo unspecified),?,-18.2%[57.1 µM],?,?,?,22.4µM*
N#CC1=C(c2ccc(-c3ccccc3)cc2)COC1=O,?,-1.9%[57.1 µM],?,-20.7%,?,89.1µM*
SMILES,POLB inh,WRN inhibitor,PI5P4Ka inh,POLK inh,Pol iota inh,Pol eta inh
O=C1c2ccccc2C(=O)C2OC12 (stereo unspecified),70.8µM*,nt,nt,nt,nt,nt
Cc1ccc(S(=O)(=O)N2CCOCC2)cc1C(=O)NC(=S)N1CC(C)OC(C)C1 (stereo unspecified),1.2%,4.6%,3.6,0.1%,-0.1%,-3.4%
Nc1nc(N)c(N=Nc2ccc(S(N)(=O)=O)cc2)c(=O)[nH]1,?,-17.7%,-61.8*,7.3%,24.6%,-7.0%
CCCOC(=O)c1c(NC(=O)C2C3C=CC(C3)C2C(=O)O)sc2c1CCC(C)C2 (stereo unspecified),-11.1%,-16.5%,-59.0*,-3.3%,?,?
Cc1sc2c(c1C)c(=O)n(-c1ccc(Cl)cc1)c(=O)n2Cc1cc(=O)n2cc(Br)ccc2n1,-9.1%,nt,nt,-7.3%,-9.8%,-10.3%
Cc1ccnc(NC(=O)CS(=O)(=O)c2ccccc2)c1,1.0%,5.6%,3.0,-1.4%,18.8%,-14.1%
CC(=O)Nc1nc(=S)ss1,18.6%,-19.5%,-57.9*,-5.4%,?,1.6%
CN(C)c1ccc(C=c2c3ccccc3n3c2cc(-c2ccccc2)[n+]3C)cc1,nt,?,-50.9*,-24.5%,?,?
Cc1ccc([N+](=O)[O-])cc1S(=O)(=O)Nc1ccc(C(=O)N(C)C)cc1,-3.5%,-19.5%,1.1,0.7%,11.8%,-14.3%
CCNc1ccc(S(=O)(=O)N(C)C)cc1NCC(=O)Nc1ccc(F)c(Cl)c1,-25.8%,-12.2%[57.1 µM],6.4,-9.8%,89.1µM*,-16.9%
COc1ccc(C(=O)COC(=O)CCCC(=O)NC2CCCCC2)cc1,19.7%,-28.5%,1.4,-4.6%,13.2%,-12.8%
NSc1nc(N)c2nc(-c3ccccc3)c(-c3ccccc3)nc2n1,-29.7%,-22.0%,-53.1*,-28.3%,18.2%,4.5%
COc1cc(-c2cc(C(=O)Nc3ccccc3N3CCOCC3)c3ccccc3n2)cc(OC)c1OC,-0.8%,6.5%,-0.3,2.5%,65.2%,-22.0%
COCCNC(C(=O)Nc1ccc([N+](=O)[O-])cc1Br)c1ccccc1 (stereo unspecified),20.7%,-6.1%,3.4,-22.1%,2.6%,-13.5%
O=C(CSCCSCC(=O)c1ccco1)c1ccco1,28.2µM*,nt,nt,nt,nt,nt
COc1ccc2cc(C(=O)NCc3ccco3)c(=Nc3ccc(C(=O)O)cc3)oc2c1,20.0%,-8.6%,nt,-4.7%,-10.1%,89.1µM*
CCCCCc1c(-c2ccc(Br)cc2)ncn1CCc1ccccc1OC,nt,-6.4%,16.2,nt,nt,nt
O=S(=O)(c1ccc(Cl)cc1)N1CCCC(c2nc(-c3ccc(F)cc3)no2)C1 (stereo unspecified),nt,-2.1%,19.6,7.8%,8.3%,-15.5%
Cc1ccc2nc(SCC(=O)NCc3ccco3)c(C#N)cc2c1,?,-13.3%,-7.2,-5.3%,-5.8%,?
CCOC(=O)C1CCCN(C(=O)C(=O)c2cn(CC(=O)N3CCOCC3)c3ccccc23)C1 (stereo unspecified),27.3%,-23.1%,-3.1,-2.7%,1.0%,-13.8%
O=C1C(=C2CCCCC2)SC(=S)N1Cc1ccco1,25.1µM*,?,-26.8,?,?,?
Cc1ccc(OCc2cc(C(=O)N(C)Cc3cnn(-c4ccccc4C)c3)no2)cn1,-5.0%,-7.1%,-9.0,-16.3%,3.6%,-7.5%
O=C(NCc1ccco1)C1Cc2ccccc2CN1C(=O)c1ccco1 (stereo unspecified),22.4µM*,-7.5%[11.6 µM],?,?,31.6µM*,31.6µM*
COc1ccc2oc(=Nc3ccc(C(=O)O)cc3)c(C(=O)NCc3ccco3)cc2c1,28.2%,-6.6%,3.7,-2.2%,-8.0%,-30.9%
